This passage reports outcome and AC50 results from PubChem BioAssay (EPA / NIEHS).

Assay [1] deals with Transcription factor E2F1 (Homo sapiens) (UniProt Q01094). In words: ATG_E2F_CIS: Attagene CIS-FACTORIAL HepG2 Assay for human E2F Transcription Factor 1 (AID 2282935). Conditions: HepG2 Attagene cis-reporter, E2F reporter RNA transcripts; actives raise or lower the signal. In a few lines: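 Transient MRTU transfection of HepG2; 24 h compound exposure; RNA → oligo(dT) RT → PCR → FAM label → HpaI cut → CE fluorescence. Gain/loss of signal fit against DMSO.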
Chain of Transcription factor E2F1 (Homo sapiens) (Q01094 whole entry, looked up): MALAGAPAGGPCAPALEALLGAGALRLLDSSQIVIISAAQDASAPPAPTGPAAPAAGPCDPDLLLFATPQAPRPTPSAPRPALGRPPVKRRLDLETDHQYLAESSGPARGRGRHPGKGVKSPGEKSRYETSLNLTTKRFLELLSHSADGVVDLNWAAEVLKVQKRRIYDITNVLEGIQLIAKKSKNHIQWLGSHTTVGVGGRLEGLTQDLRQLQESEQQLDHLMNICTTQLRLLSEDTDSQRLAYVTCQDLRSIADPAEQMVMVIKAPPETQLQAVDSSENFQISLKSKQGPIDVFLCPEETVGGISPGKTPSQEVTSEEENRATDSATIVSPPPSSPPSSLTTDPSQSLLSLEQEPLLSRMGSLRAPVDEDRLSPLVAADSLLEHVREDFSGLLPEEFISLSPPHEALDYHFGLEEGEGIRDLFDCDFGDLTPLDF

A short description of assay [2]: ATG_E_Box_CIS: Attagene CIS-FACTORIAL HepG2 Assay for human Enhancer Box (E-box) (AID 2282936). Conditions: HepG2 E-box cis-reporter transcription, actives raise or lower the signal. Put shortly:
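Transiently transfected HepG2, endogenous TF-driven reporters, 24 h dosing. Readout: RT-PCR plus capillary electrophoresis of fluorescent reporter fragments. Gain or loss of signal fitted bidirectionally against DMSO baseline.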

A short description of assay [3]: ATG_M_61_CIS: Attagene CIS-FACTORIAL HepG2 Assay for M61 Transcription Factor (Internal Marker) (AID 2282937). To be noted: HepG2 Attagene CIS-FACTORIAL M61 internal marker reporter; actives raise or lower the signal. In a few lines:
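Transfect HepG2 with MRTUs; dose 24 h; isolate RNA; reverse-transcribe with DNase I treatment; PCR-amplify, FAM-label and cut with HpaI for 2 h at 37 C; resolve by CE. Bidirectional fitting against DMSO.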

The nature of assay [4]: ATG_EGR_CIS: Attagene CIS-FACTORIAL HepG2 Assay for human Early Growth Response 1 (EGR1) (AID 2282938). Conditions: HepG2 Attagene CIS-FACTORIAL EGR reporter mRNA; actives raise or lower the signal. In a few lines:
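After a 24 h treatment of transiently transfected HepG2 cells, total RNA was reverse-transcribed and reporter sequences PCR-amplified, labelled and run on capillary electrophoresis. Reporters sit under cis-regulatory promoters sensing endogenous factors.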

Assay [5] is described as follows: ATG_ERE_CIS: Attagene CIS-FACTORIAL HepG2 Assay for Estrogen Response Element (ERE) (AID 2282940). To be noted: HepG2 ERE cis-reporter, Attagene RNA transcript; actives raise or lower the signal. Put shortly:
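HepG2, transient cis-reporter units, 24 h exposure. RNA isolated, oligo(dT) RT, reporter-specific PCR, FAM extension, HpaI cut, CE detection. Gain/loss-of-signal vs DMSO.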

Assay [6] can be described thus: ATG_Ets_CIS: Attagene CIS-FACTORIAL HepG2 Assay for human Erythroblast Transformation Specific (ETS) (AID 2282941). To be noted: HepG2 ETS cis-reporter transcription, actives raise or lower the signal. Put shortly: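 Endogenous transcription factor activity read as reporter mRNA via RT-PCR and capillary electrophoresis, with gain or loss fitted bidirectionally against DMSO. Human HepG2 liver cells, transiently transfected CIS reporter constructs, 24 h exposure.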

Assay [7] has as its target Hepatocyte nuclear factor 3-beta (Homo sapiens) (UniProt Q9Y261). In words: ATG_FoxA2_CIS: Attagene CIS-FACTORIAL HepG2 Assay for human Forkhead box A2 (FOXA2) (AID 2282942). Conditions: HepG2 cis-reporter transcription factor activity, 24 h; actives raise or lower the signal. Put shortly: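 24 h dosing of HepG2 bearing cis-reporter constructs; mRNA readout by RT-PCR/CE fluorescence; bidirectional fit, DMSO baseline.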

A short description of assay [8]: ATG_FoxO_CIS: Attagene CIS-FACTORIAL HepG2 Assay for human Forkhead box O (FoxO) (AID 2282943). To be noted: HepG2 Attagene cis-reporter, FoxO element, mRNA; actives raise or lower the signal. Put shortly:
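Transfected HepG2 reporter cells exposed to test chemical for 24 h; reporter RNA measured by reverse transcription, PCR and fluorescent capillary electrophoresis; curves fitted for increases and decreases against DMSO.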

Assay [9] in a line: ATG_GATA_CIS: Attagene CIS-FACTORIAL HepG2 Assay for human GATA Binding Protein (AID 2282944). To be noted: HepG2 GATA cis-element reporter, Attagene multiplex mRNA; actives raise or lower the signal. Put shortly:
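DMSO serves as negative control and baseline for bidirectional fitting of reporter mRNA changes. HepG2 cells bearing transiently transfected cis-promoter reporters were exposed 24 h; transcripts detected via RT-PCR and capillary electrophoresis.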

Assay [10] in a line: ATG_GLI_CIS: Attagene CIS-FACTORIAL HepG2 Assay for human Zinc Finger Protein GLI1 (AID 2282945). To be noted: HepG2, Attagene cis-factorial reporter mRNA, GLI element; actives raise or lower the signal. Put shortly: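 Transiently transfected HepG2 cells report endogenous transcription factor activity via cis-element-driven reporter units. After 24 h compound exposure, reporter mRNA was measured by RT-PCR with capillary electrophoresis; bidirectional fitting against DMSO baseline.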

Assay [11] has as its target Bile acid receptor (Homo sapiens) (UniProt Q96RI1). In words: ATG_IR1_CIS: Attagene CIS-FACTORIAL HepG2 Assay for human Nuclear Receptor Subfamily 1 Group H Member 4 (NR1H4), IR1 submotif (AID 2282946). Conditions: IR1 reporter transcription, actives raise or lower the signal. Put shortly: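 Fluorescence of capillary-separated, HpaI-digested RT-PCR reporter products gave IR1-element mRNA induction in HepG2 cells 24 h after dosing. Endogenous transcription factors drove the cis-regulated reporters; activity was fitted bidirectionally against DMSO.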

A short description of assay [12]: ATG_ISRE_CIS: Attagene CIS-FACTORIAL HepG2 Assay for human Interferon Regulatory Factor 1 (IRF1) binding to an Interferon-Stimulated Response Element (ISRE) (AID 2282948). To be noted: HepG2 ISRE cis-reporter (Attagene), mRNA transcription readout; actives raise or lower the signal. In a few lines:
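Endogenous transcription factor activity read as reporter transcript abundance via RT-PCR and capillary electrophoresis. HepG2 cells transiently transfected, 24 h chemical exposure. Gain or loss fitted against DMSO baseline.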

Assay [13] can be described thus: ATG_M_32_CIS: Attagene CIS-FACTORIAL HepG2 Assay for M32 Transcription Factor (Internal Marker) (AID 2282949).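 Further: background control marker of the multiplexed CIS panel rather than a real target.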 To be noted: HepG2 Attagene cis-factorial M32 reporter, mRNA; actives raise or lower the signal. In a few lines:
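Transient MRTU transfection of HepG2; 24 h compound treatment; TriZol RNA, oligo(dT) RT, reporter PCR, 6-FAM primer extension, HpaI cut, CE. Gain/loss of signal vs DMSO.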

The nature of assay [14]: ATG_M_06_CIS: Attagene CIS-FACTORIAL HepG2 Assay for M06 Transcription Factor (Internal Marker) (AID 2282950). Conditions: HepG2 Attagene CIS-FACTORIAL M06 internal marker reporter; actives raise or lower the signal. Put shortly: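 Fluorescence-labelled RT-PCR products from cis-promoter reporter units, cut with HpaI and resolved by capillary electrophoresis, give the signal. Cells are human HepG2, dosed for 24 h. Serves as background control, fitted relative to DMSO.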

Assay [15] concerns the target Hypoxia-inducible factor 1-alpha (Homo sapiens) (UniProt Q16665). In words: ATG_HIF1a_CIS: Attagene CIS-FACTORIAL HepG2 Assay for human Hypoxia Inducible Factor 1 (HIF1A) (AID 2282951). Conditions: HepG2 Attagene cis-factorial HIF1a reporter transcription; actives raise or lower the signal. Put shortly:
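After 24 h chemical exposure of reporter-transfected HepG2 cells, reporter cDNA was PCR-amplified, labelled by 6-FAM primer extension (2 min 95 C, 20 s 68 C, 10 min 72 C), HpaI-cut (2 h, 37 C) and analysed by CE.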

The target of assay [16] is Hepatocyte nuclear factor 6 (Homo sapiens) (UniProt Q9UBC0). Briefly: ATG_HNF6_CIS: Attagene CIS-FACTORIAL HepG2 Assay for human Hepatocyte Nuclear Factor 6 (HNF6) (AID 2282952). To be noted: HepG2 Attagene cis-factorial HNF6 reporter transcription; actives raise or lower the signal. Put shortly: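 Twenty-four-hour chemical treatment of reporter-transfected HepG2 cells precedes RNA isolation, DNase-treated reverse transcription and PCR of reporter sequences. Labelled fragments are sized by capillary electrophoresis and fitted bidirectionally versus DMSO.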
Chain of Hepatocyte nuclear factor 6 (Homo sapiens) (Q9UBC0 whole entry, looked up, the tested form may be a part): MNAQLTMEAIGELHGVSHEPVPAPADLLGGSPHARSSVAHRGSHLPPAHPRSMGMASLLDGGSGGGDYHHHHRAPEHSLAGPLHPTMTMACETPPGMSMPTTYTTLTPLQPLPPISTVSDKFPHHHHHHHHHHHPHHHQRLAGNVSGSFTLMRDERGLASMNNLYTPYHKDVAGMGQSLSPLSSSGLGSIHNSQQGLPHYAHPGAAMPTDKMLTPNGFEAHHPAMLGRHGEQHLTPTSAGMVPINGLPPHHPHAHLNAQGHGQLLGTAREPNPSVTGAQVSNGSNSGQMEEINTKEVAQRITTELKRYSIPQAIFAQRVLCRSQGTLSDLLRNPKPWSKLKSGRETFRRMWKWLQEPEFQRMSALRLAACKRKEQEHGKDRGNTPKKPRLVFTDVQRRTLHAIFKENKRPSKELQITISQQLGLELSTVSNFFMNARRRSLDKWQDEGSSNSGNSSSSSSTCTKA

Assay [17] addresses Heat shock factor protein 1 (Homo sapiens) (UniProt Q00613). Briefly: ATG_HSE_CIS: Attagene CIS-FACTORIAL HepG2 Assay for human Heat Shock Transcription Factor 1 (HSE) (AID 2282953). Conditions: HepG2 HSE cis-reporter, Attagene RNA transcription; actives raise or lower the signal. Put shortly: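 After a 24 h incubation with test chemical, transfected HepG2 cells were harvested for RNA; reporter transcripts were measured by RT-PCR and capillary electrophoresis. Values reflect gain or loss of signal relative to DMSO.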

Assay [18] is described as follows: ATG_MRE_CIS: Attagene CIS-FACTORIAL HepG2 Assay for human Metal Responsive Element (MRE) (AID 2282954). To be noted: HepG2 MRE cis-reporter transcription, Attagene multiplex; actives raise or lower the signal. In a few lines:
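RT-PCR/capillary electrophoresis readout of reporter mRNA, 24 h post-dosing, in HepG2 cells transfected with multiplexed cis-regulated reporter constructs. Gain or loss of signal fitted bidirectionally against DMSO baseline.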

Assay [19] can be described thus: ATG_M_19_CIS: Attagene CIS-FACTORIAL HepG2 Assay for M19 Transcription Factor (Internal Marker) (AID 2282939). Conditions: HepG2 Attagene CIS-FACTORIAL M19 internal marker reporter; actives raise or lower the signal. In a few lines: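 Following a 24 h exposure, RNA from transfected HepG2 cells was reverse-transcribed, PCR-amplified with reporter-specific primers, end-labelled with 6-FAM and HpaI-digested before capillary separation. Values represent gain or loss versus DMSO.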

A short description of assay [20]: ATG_GRE_CIS: Attagene CIS-FACTORIAL HepG2 Assay for human Glucocorticoid Response Elements (GRE) (AID 2282947). To be noted: HepG2 GRE cis-reporter, Attagene multiplex mRNA; actives raise or lower the signal. Put shortly:
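Read-out: fluorescent reporter-transcript fragments separated by capillary electrophoresis after RT-PCR. Transiently transfected HepG2 cells carrying cis-element-driven reporter units were dosed for 24 h; gain or loss of signal fitted against DMSO control.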

The AC50 is the concentration at which the activity in the assay is half-maximal.

Each structure is given as a SMILES string. Activity calls are given as the source filed them. How the source made its calls: active means hit-call score of the fitted dose curve at least 0.9, where 1 is the maximum; inactive means score below 0.9.

Chain of Hypoxia-inducible factor 1-alpha (Homo sapiens) (Q16665 whole entry, looked up): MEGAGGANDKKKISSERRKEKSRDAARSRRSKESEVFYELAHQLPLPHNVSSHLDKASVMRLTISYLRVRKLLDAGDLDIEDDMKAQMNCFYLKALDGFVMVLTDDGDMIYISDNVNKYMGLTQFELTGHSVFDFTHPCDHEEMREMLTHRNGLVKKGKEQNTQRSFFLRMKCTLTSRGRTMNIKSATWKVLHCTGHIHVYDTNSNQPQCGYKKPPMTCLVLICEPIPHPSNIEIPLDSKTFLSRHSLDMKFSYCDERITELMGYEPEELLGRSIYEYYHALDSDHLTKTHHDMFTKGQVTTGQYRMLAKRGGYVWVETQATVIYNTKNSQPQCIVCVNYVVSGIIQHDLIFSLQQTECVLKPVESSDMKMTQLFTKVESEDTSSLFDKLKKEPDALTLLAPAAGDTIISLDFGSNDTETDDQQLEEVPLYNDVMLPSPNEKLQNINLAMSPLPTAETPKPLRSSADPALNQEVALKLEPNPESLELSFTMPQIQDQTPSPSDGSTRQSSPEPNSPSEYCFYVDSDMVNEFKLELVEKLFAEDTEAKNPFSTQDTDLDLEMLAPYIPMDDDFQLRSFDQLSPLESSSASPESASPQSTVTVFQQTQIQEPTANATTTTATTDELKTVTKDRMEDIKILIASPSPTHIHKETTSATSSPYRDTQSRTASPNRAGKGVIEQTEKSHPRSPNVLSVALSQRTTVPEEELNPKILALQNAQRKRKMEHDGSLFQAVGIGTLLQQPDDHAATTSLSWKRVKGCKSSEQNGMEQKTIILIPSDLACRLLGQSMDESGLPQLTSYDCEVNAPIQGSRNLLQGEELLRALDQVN
Chain of Heat shock factor protein 1 (Homo sapiens) (Q00613 whole entry, looked up): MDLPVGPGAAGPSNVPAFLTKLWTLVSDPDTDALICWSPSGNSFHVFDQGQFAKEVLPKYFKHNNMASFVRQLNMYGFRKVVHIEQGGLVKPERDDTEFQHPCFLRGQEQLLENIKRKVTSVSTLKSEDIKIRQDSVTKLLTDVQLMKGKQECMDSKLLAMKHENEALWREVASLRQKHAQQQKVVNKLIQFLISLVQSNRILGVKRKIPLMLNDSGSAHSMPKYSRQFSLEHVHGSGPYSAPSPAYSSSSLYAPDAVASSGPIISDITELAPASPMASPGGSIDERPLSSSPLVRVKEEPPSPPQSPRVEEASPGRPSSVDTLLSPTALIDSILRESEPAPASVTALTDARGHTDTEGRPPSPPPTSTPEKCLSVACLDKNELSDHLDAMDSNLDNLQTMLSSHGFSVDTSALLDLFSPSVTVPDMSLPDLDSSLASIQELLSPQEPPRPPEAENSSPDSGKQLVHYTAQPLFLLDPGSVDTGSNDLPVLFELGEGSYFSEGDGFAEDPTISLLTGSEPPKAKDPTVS
Chain of Bile acid receptor (Homo sapiens) (Q96RI1 whole entry, looked up): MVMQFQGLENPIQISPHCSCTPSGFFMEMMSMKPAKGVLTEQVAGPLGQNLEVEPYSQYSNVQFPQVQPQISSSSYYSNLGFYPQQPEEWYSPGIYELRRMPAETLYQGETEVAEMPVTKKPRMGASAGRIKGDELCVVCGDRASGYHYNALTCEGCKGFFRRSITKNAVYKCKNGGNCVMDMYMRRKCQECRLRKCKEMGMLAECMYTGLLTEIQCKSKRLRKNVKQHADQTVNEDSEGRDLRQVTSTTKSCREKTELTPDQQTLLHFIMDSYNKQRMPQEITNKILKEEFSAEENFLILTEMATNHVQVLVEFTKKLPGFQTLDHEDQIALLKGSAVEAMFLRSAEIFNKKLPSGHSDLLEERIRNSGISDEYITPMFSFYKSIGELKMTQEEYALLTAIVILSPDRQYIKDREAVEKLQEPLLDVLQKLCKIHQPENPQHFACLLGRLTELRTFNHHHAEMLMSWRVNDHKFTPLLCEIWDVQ
Chain of Hepatocyte nuclear factor 3-beta (Homo sapiens) (Q9Y261 whole entry, looked up): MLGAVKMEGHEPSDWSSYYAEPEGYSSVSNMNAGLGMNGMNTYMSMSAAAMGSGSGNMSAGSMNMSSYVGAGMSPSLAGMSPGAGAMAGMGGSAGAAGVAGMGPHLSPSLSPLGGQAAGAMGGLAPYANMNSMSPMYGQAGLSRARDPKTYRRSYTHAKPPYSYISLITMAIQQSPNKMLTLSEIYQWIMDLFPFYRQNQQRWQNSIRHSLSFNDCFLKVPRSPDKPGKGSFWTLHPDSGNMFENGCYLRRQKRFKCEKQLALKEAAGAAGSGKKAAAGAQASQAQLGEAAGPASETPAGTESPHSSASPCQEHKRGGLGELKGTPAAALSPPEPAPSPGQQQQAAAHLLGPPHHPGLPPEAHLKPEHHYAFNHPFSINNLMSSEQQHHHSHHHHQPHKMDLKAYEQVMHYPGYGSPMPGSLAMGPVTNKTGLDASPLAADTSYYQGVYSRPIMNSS

For the molecule `CN(C)Cc1cc(CN(C)C)c(O)c(CN(C)C)c1`, the call in assay [1], in [2], in assay [3], in [4], in assay [5] and in assay [6] was inactive. The molecule was classed as inactive in assay [7], in assay [8], in assay [9], in [10], in [11] and in assay [12]. Moreover, the outcome in assay [13], in assay [14], in assay [15], in [16], in assay [17] and in assay [18] was inactive.
For the molecule `CC(=O)OC(C)c1ccccc1` (stereo not drawn), the call in [1], in assay [2], in [3], in assay [4], in [19] and in assay [5] was inactive. Further, the call in assay [6], in [7], in assay [8], in [9], in assay [10] and in [12] was inactive. In addition, the result in assay [13], in assay [14], in assay [15], in assay [16], in assay [17] and in assay [18] was inactive.
For the molecule `CCCCCCCC(=O)OCC`, the molecule was classed as inactive in [1], in [2], in [3], in assay [4], in [5] and in assay [6]. Besides, the outcome in assay [7], in assay [8], in assay [9], in [10], in [11] and in assay [20] was inactive. The result in assay [12], in [14], in [15], in [16], in assay [17] and in assay [18] was inactive.
In the case of `CC(C)(C)N`, the result in [1], in assay [2], in assay [3], in [4], in assay [19] and in [5] was inactive. Moreover, the outcome in [6], in assay [7], in assay [8], in [9], in assay [10] and in assay [12] was inactive. Moreover, the molecule was called inactive in assay [13], in assay [14], in assay [16], in [17] and in [18].
As for `C=Cc1ccc(OC(C)=O)cc1`, the molecule was classed as inactive in assay [1], in [2], in [3], in [4], in [6] and in assay [7]. Moreover, the outcome in [8], in [9], in assay [10], in [20], in assay [12] and in assay [13] was inactive. Further, the molecule was called inactive in assay [14], in assay [15], in [16], in assay [17] and in [18]. In addition, in [5], the AC50 was 35.9 µM (active).
Turning to `C=CCCCCCCCCO`, the molecule was called inactive in [1], in assay [2], in assay [3], in [4], in assay [19] and in assay [5]. The result in assay [6], in assay [7], in assay [9], in assay [10], in assay [20] and in [12] was inactive. In addition, the outcome in assay [13], in [14], in [15], in assay [16], in assay [17] and in [18] was inactive.
`CCCSSCCC`: the call in assay [1], in assay [2], in [3], in assay [4], in assay [19] and in assay [5] was inactive. For the same molecule, the result in assay [6], in [7], in [9], in assay [10], in assay [20] and in assay [12] was inactive. Besides, the outcome in assay [13], in assay [14], in [15], in [16], in assay [17] and in [18] was inactive.
Regarding `CCCCCCCCC(CO)CCCCCC` (stereo not drawn), the AC50 is 189 µM (active) in assay [1]; 34.3 µM (active) in assay [2]; 173 µM (active) in assay [6]; 65.5 µM (active) in assay [9]; 126 µM (active) in assay [20]; 172 µM (active) in assay [16]. Besides, the AC50 in assay [18] is 158 µM (active). The call in assay [3], in assay [4], in assay [19], in assay [5], in [7] and in assay [10] was inactive. The call in assay [11], in assay [13], in assay [14], in assay [15] and in assay [17] was inactive.
